NS1 inh: qHTS Assay for Inhibitors of Influenza NS1 Protein Function. Potency, µM (titrated, usually from 46.1 µM), for the others: at the highest dose activity, positive = more growth. actives 0.4% (n = 270,000); note: actives are rising curves; nearly all actives have a fitted effect of over 50% in size
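S. cerevisiae expressing influenza A NS1, grown in glucose, washed, then diluted 1:100 into pH 6.0 -URA galactose medium with 23 nl compound. Growth recovery read as OD600; NS1-free strain serves as control.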
Pf growth 48h: Primary qHTS for delayed death inhibitors of the malarial parasite plastid, 48 hour incubation | P. falciparum luciferase growth in erythrocytes, 48 h | Potency, µM (highest dose often 28.7 µM), for inactives: at the highest dose activity change, negative = inhibition, usual class: inhibitors | actives 5.9% (n = 310,000) | AID 504832, 2011; active = well fitted inhibition curve with a large enough effect; inconclusive = small, poorly fitted or top-dose-only effect, or another doubt; inactive = no such curve, though single readings can be large or run the other way; note: % is set by controls: 0 for no effect and ±100 for the full control effect
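In quantitative HTS format, infected erythrocytes bearing luciferase-reporter parasites were treated for a single generation at 37 C. Luminescence after adding detection reagent served as the growth measure.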
Pf growth 96h: Primary qHTS for delayed death inhibitors of the malarial parasite plastid, 96 hour incubation; P. falciparum luciferase reporter growth, 96 h; Potency, µM (top dose mostly 28.7 µM), for inactives: at the highest dose activity change, negative = inhibition, actives largely listed as inhibitors; actives 6.9% (n = 320,000); AID 504834, 2011; active = well fitted inhibition curve with a large enough effect; inconclusive = small, poorly fitted or top-dose-only effect, or another doubt; inactive = no such curve, though single readings can be large or run the other way; note: % is set by controls: 0 for no effect and ±100 for the full control effect
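Parasite growth measured via integrated firefly luciferase reporter in P. falciparum. Infected erythrocytes at 2% hematocrit, 0.05% parasitemia final were treated 96 hours at 37 C under 5% CO2, and luminescence was read.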
SARS PLP yeast: qHTS of Yeast-based Assay for SARS-CoV PLP; S. cerevisiae expressing SARS-CoV PLpro, growth rescue; Potency, µM (doses to about 32.9 µM), without a hit: top-dose activity, positive = growth rescue, usual class: activators; actives 0.19% (n = 330,000); note: 0% is about no effect; nearly all actives have a fitted effect of over 55% in size
RE007 growth inh: qHTS Assay for Inhibitors of the HIV-1 protein Vpr | S. pombe RE007 Vpr strain, BacTiter-Glo ATP luminescence, 24 h | Potency, µM (titrated, usually from 92.2 µM), for inactives: at the top dose activity change, negative = less growth, hits mostly inhibitors | actives 0.21% (n = 360,000); active = well fitted falling curve with a large enough effect; inconclusive = small, poorly fitted or top-dose-only effect; inactive = no such curve, though single readings can be large or run the other way; note: % is set by controls: 0 for no effect and ±100 for the full control effect; nearly all actives have a fitted effect of over 50% in size
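Fission yeast strain RE007, carrying one chromosomally integrated HIV-1 vpr copy, was seeded at OD 0.01 in PMG+AL medium with 23 nL pinned compound. After 24 h at 30 °C and 99% humidity, viability was read by BacTiter-Glo luminescence.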
Numbers without * were called inactive; u = inconclusive; x = no result shown; [ ] = remark or other dose. Compounds with a hit are over-represented: about 9.5% of the library has one in this group of screens. Unless noted, calls come from the whole dose curve. Potency is the fitted concentration of half-maximal effect.

SMILES | NS1 inh | Pf growth 48h | Pf growth 96h | SARS PLP yeast | RE007 growth inh
CC(C)NC(=O)c1cc(C2CCCCN2S(=O)(=O)c2ccccc2)on1 (stereo not drawn) | x | x | x | x | 7.3%
O=C(Nc1nccs1)c1cc(-c2ccccc2)nc2ccccc12 | 3.7% | 2.62µM* | 3.29µM* | 15.5% | -9.6%
S=C(Nc1ccc(Cl)cc1)NC1CCN(Cc2ccccc2)CC1 | 8.9% | u | 6.57µM* | -20.1% | 1.3%
CCOC(=O)N1CCN(c2ccnc3cc(Cl)ccc23)CC1 | -9.2% | 2.62µM* | 2.33µM* | 13.3% | -17.1%
COc1ccccc1-n1nnnc1SC(C)C(=O)NC1CCCC1 (stereo not drawn) | x | -21.8% | 21.2% | 3.4% | -2.1%
O=C(NCC1CCCO1)C(c1ccncc1)N(Cc1cccs1)C(=O)Cn1nnc(-c2ccc(F)cc2)n1 (stereo not drawn) | 1.3% | 0.8% | u | 0.2% | 6.7%
C=CCNC(=O)C1CCN(S(=O)(=O)c2ccc(Br)cc2)CC1 | -11.4% | 10.4µM* | x | 10.1% | 5.7%
CCOC(=O)N1C2=NC(C(=O)OC)=C(C(=O)OC)[C@@H]3N(C)c4ccc(OC)cc4[C@]23C[C@H]1C(=O)OC | x | x | x | x | -6.3%
COc1ccccc1CC(=O)N1CCN(S(=O)(=O)c2cccs2)CC1 | 17.9% | -15.6% | 14.7µM* | 5.0% | 0.1%
COc1ccc(NS(=O)(=O)c2ccc3ccccc3c2)c2ncccc12 | -97.8% | 2.94µM* | 10.9% | 0.9% | -6.7%
COc1cc(C(=O)Nc2cc(S(=O)(=O)N3CCOCC3)ccc2N2CCOCC2)cc(OC)c1C | x | x | x | x | 2.2%
Cc1ccccc1Cn1nc(C)c(NC(=O)c2cc3nc(-c4ccco4)cc(C(F)(F)F)n3n2)c1C | -36.4% | 13.1µM* | x | -6.7% | 8.2%
CC1NC2(C(=O)N(Cc3ccccc3)c3ccccc32)C2C(=O)N(c3ccccc3)C(=O)C12 (stereo not drawn) | -57.6% | u | 11.7µM* | 10.4% | 6.0%
CCc1ccc(-c2csc(NC(=O)C3=NN(c4ccccc4)C(=O)CC3)n2)cc1 | u | -29.0% | u | -15.8% | 0.8%
O=C(Nc1ccc2c(c1)OCO2)c1csc([C@H]2C[C@H](O)[C@@H](CO)O2)n1 | x | x | x | x | -12.2%[18.4 µM]
Cc1ccc(C2C3=C(CCCC3=O)Nc3[nH]c(=S)[nH]c(=O)c32)cc1 (stereo not drawn) | 2.5% | 0.4% | -2.3% | 5.5% | -8.4%
O=c1[nH]c2ccccc2c(O)c1O | 0.8% | 13.1µM* | 10.4µM* | 0.3% | -4.3%
Cc1ccc(NC(=S)Nc2cccc3cnccc23)cc1 | -2.6% | u | u | -2.9% | -13.4%
Nc1nonc1NC(=O)CSc1nc2ccccc2s1 | -46.9% | 19.1% | 10.4µM* | x | 17.6%
CCCCOc1cc(C)nc(NCc2ccccc2)n1 | -34.6% | 13.1µM* | u | u | -11.7%
COc1ccc(C(NC(C)=O)c2cc(Cl)c3cccnc3c2O)cc1OC (stereo not drawn) | x | 9.28µM* | 6.6% | 4.7% | -6.3%
O=C(c1cccc(F)c1)N1CCN(S(=O)(=O)Cc2ccccc2)CC1 | u | 2.94µM* | 0.0% | 1.5% | 11.9%
CCn1nc(C)cc1C(=O)N1CCCC(C(=O)c2ccccc2SC)C1 (stereo not drawn) | -3.7% | -10.0% | 0.0% | -2.5% | -9.6%
O=C(/C=C/c1cccnc1)c1ccc([N+](=O)[O-])cc1 | -6.7% | 1.1% | 5.1% | -20.3% | 1.7%
O=c1c(-c2ccc(Br)cc2)coc2c(CN3CCOCC3)c(O)ccc12 | -1.5% | 2.62µM* | u | -5.3% | 7.1%
SMILES | NS1 inh | Pf growth 48h | Pf growth 96h | SARS PLP yeast | RE007 growth inh
CCOC(=O)c1[nH]c(C)c(C(=O)NC2CCCCCC2)c1C | -8.6% | 9.9% | 9.28µM* | 9.6% | 7.0%
CCn1c(SCC(=O)N2CCc3ccccc32)nnc1-c1ccncc1 | 6.9% | 3.7% | 57.8% | -2.8% | 2.2%
CC(C)CC(=O)NC(=S)NCCc1ccccc1 | -19.2% | u | u | 1.6% | u
CC(=O)N1CCN(C2c3cccc4cccc(c34)C2NS(=O)(=O)c2ccccc2)CC1 (stereo not drawn) | -27.7% | u | 13.2% | -3.0% | 17.0%
CN(C(=O)c1ccc(NC(=O)Cc2cccc(NC(=O)C3CCCN(C(=O)CCc4ccccc4)C3)c2)cc1)C1CCCC1 (stereo not drawn) | x | 0.117µM* | u | -2.0% | -9.1%
O=C(NCCCNCc1ccccc1)/C(=N\O)c1ccccc1 | 3.5% | 17.7% | -2.7% | 1.4% | -0.3%
CC(C)(C)CC(=O)NC(=S)NCCc1ccccc1 | -4.1% | -12.4% | 11.7µM* | 26.5% | -13.5%
O=C(c1ccccc1)N1CCC(CC2CC(c3cccc(Br)c3)=NO2)(C(=O)NCC2CCCCC2)CC1 (stereo not drawn) | u | u | 5.22µM* | 0.0% | 8.7%
COc1ccccc1C(=O)N/N=C(\C)c1ccc(NC(=O)Cc2ccccc2)cc1 | 5.0% | u | 35.6% | -8.7% | 23.6%
Cc1cc(C)[n+](Cc2ccccc2)cc1C(N)=O | x | x | x | x | 0.9%
C=CCOc1ccc(CN(C)c2ccc(S(=O)(=O)N3CCN(C)CC3)cc2[N+](=O)[O-])cc1 | x | u | -28.2% | 1.6% | -22.0%
CC(=O)CC(c1ccccc1)c1c(O)c2ccccc2oc1=O (stereo not drawn) | -2.4% | -1.6% | 9.8% | 0.3% | -1.8%[18.4 µM]
CC1CCc2c(sc3nc(SCC(=O)O)n(-c4ccccc4)c(=O)c23)C1 (stereo not drawn) | -0.1% | -15.6% | u | 0.7% | -0.8%
CCCCCCCN(c1ccccc1)[C@@H]1C[C@H]2CCCC(=O)N3CC[C@@H](C1)[C@@H]23 | x | x | x | x | -15.6%
Cn1c(=O)c2c(ncn2CC(=O)OCC(=O)Nc2ccc(F)cc2F)n(C)c1=O | x | -11.1% | 19.4% | 3.1% | -28.0%
C=CCOc1ccc(CN(C)CC(O)COc2cccc3ccccc23)cc1 (stereo not drawn) | -5.1% | 10.4µM* | u | -13.7% | -9.7%
